# Results published in PubChem BioAssay AID449764 (Southern Research Specialized Biocontainment Screening …, 2010).
# Among all 2,300 compounds or so, about 1,700 (74%) were called active. No rule for the calls is given here. So high a share suggests a set chosen from earlier hits. The list shows a part of the results. Measured potencies and affinities stand elsewhere.
# Assay: Mycobacterium tuberculosis H37Rv growth inhibition, no glycerol, confirmatory dose response (AID 449764);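 also: growth read after 7 days of incubation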
# Conditions: series mostly up to 100 µM; inhibition: at the top concentration
row,SMILES,inhibition
1,CC(OC(=O)CCN=C1NS(=O)(=O)c2ccccc21)C(=O)Nc1ccc(F)c(F)c1F (centres undefined),-29.2% (inactive)
2,COc1cc(NC(=O)c2ccc(C(C)(C)C)cc2)c(OC)cc1NC(=O)CN1CCCCC1,0.98% (inactive)
3,Cc1sc2nc(CN(C(=O)NC3CCCCC3)C3CCCC3)[nH]c(=O)c2c1C,13.8% (inactive)
4,Cc1cc(Nc2ccccc2)c2c([N+](=O)[O-])ccc(C)c2n1,-0.97% (inactive)
5,O=Cc1ccc2noc(-c3ccc(Cl)cc3)c2c1,20.9% (inactive)
6,Cc1nn(-c2ccccn2)c2c1-c1nc(N3CCOCC3)ncc1CC2,5.91% (inactive)
7,CC(C)N1C(=O)NC(=O)C2(Cc3cc([N+](=O)[O-])ccc3N(C)C2c2ccccc2)C1=O (centres undefined),-12% (inactive)
8,CN(C)c1nc(NCc2ccccc2)nc(N/N=C/c2ccc3c(c2)OCO3)n1,22.3% (inactive)
9,CCCCn1c(N)c(N(CC(C)C)C(=O)c2oc3c(Cl)cccc3c2C)c(=O)[nH]c1=O,2.95% (inactive)
10,OCCN(/C=N/c1nc(-c2ccc(Br)cc2)cs1)CCO,9.76% (inactive)
11,CC(C)(C)n1c(O)c(C=Nc2ccc3c(c2)CCC3)c(=O)[nH]c1=O,-1.75% (inactive)
12,CCOC(=O)c1c(/N=C/N(C)C)sc(/C=N/Nc2ccccc2)c1-c1ccccc1Cl,25.8% (inactive)
13,COCCn1c(-c2ccc(OC(F)(F)C(F)C(F)(F)F)cc2)nc2c1c(=O)[nH]c(=O)n2CC(C)C (centres undefined),4.24% (inactive)
14,COc1ccccc1N1C(=O)NC(=O)/C(=C/c2ccc([N+](=O)[O-])s2)C1=O,-5.18% (inactive)
15,N#CCCn1cc(/C=C2\NC(=S)N(c3ccccc3)C2=O)c(-c2ccc(-c3ccccc3)cc2)n1,3.09% (inactive)
16,CN1/C(=N\O)c2cccc3cccc1c23,10.6% (inactive)
17,Cc1cc(OCc2nc3ccccc3s2)ccc1N,7.73% (inactive)
18,Cc1cc(O)c(/C=N/Nc2cccc(Cl)c2)c(=O)o1,5.78% (inactive)
19,COc1ccc(-c2c(-c3cc(OC)cc(OC)c3)n(C)c3ccc(-c4ccn[nH]4)cc23)cc1,7.87% (inactive)
20,Nc1ccc(N=Nc2ccccc2)c(N)n1,13.5% (inactive)
21,CC(=O)/C(=C\Nc1ccc(OCc2ccccc2)cc1)c1ccccc1,-1.34% (inactive)
22,CCC(C)OC(=O)C(C)Oc1ccc(-c2ccccc2)cc1 (centres undefined),6.06% (inactive)
23,CC(=O)c1cccc(Nc2nc(-c3cccnc3)cs2)c1,2.69% (inactive)
24,O=c1[nH][nH]c(-c2ccccc2O)c1C(C[N+](=O)[O-])c1cccc(Cl)c1 (centres undefined),2.82% (inactive)
25,COc1cc2[nH]c(Cl)c([N+](=O)[O-])c2cc1OC,1.76% (inactive)
26,C#CCOC(=O)/C(=C/c1ccc(F)cc1)NC(C)=O,5.26% (inactive)

row,SMILES,inhibition
1,CN1[C@@H]2CC[C@H]1CC(OC(=O)[C@H](CO)c1ccccc1)C2 (some centres undefined),1.31% (inactive)
2,CCOc1cc(/C=N\NC(=O)Cn2nc([N+](=O)[O-])cc2C)ccc1OCc1cccc2ccccc12,0.56% (inactive)
3,N#CC1=C(N)NC(SCC(=O)c2ccccc2)=C(C#N)C12CCCC2,-2.36% (inactive)
4,CCOc1ccc2nc(/N=C/c3nc(-c4ccccc4)oc3O)sc2c1,0.07% (inactive)
5,COc1ccccc1/C=N/NC(=O)NC12CC3CC(CC(C3)C1)C2,1.84% (inactive)
6,Nc1ccc(OCc2ccco2)cc1,-7.58% (inactive)
7,Nc1cnc(-c2ccccc2)nc1Cl,-1.81% (inactive)
8,Cc1ccc(-c2ccc(/C=N/c3ncn[nH]3)o2)cc1Cl,2.85% (inactive)
9,COc1ccc(-c2nc(C#N)c(N3CCc4ccccc4C3)o2)cc1OC,4.49% (inactive)
10,COc1ccc(NC(=O)C(=O)NCC(c2ccco2)N2CCc3ccccc3C2)cc1 (centres undefined),-1.43% (inactive)
11,C=CCOc1ccc(/C=N/O)cc1Cl,-31.2% (inactive)
12,Cc1ccccc1C1C(C#N)=C2N=C(N)c3c(sc4c3CCCCC4)N2C2=C1C(=O)CC(C)(C)C2 (centres undefined),0.66% (inactive)
13,C[C@]12CCC(=O)C[C@@H]1CC[C@@H]1[C@@H]2CC[C@]2(C)C=CC[C@@H]12,0.91% (inactive)
14,Cn1c(=S)c2[nH]c(SCCN3CCCC3)nc2n(C)c1=O,9.66% (inactive)
15,CCOC(=O)c1ccc(N=C(CC)c2c(O)n(C)c(=O)n(C)c2=O)cc1,8.56% (inactive)
16,CCCN(CC1CC1)C(=O)COC(=O)c1ccc2c(c1)C(=O)N(c1ccc(OCC)cc1)C2=O,19.1% (inactive)
17,CN(C(=O)COC(=O)/C=C/c1ccc(Cl)c(Cl)c1)c1c(N)n(Cc2ccccc2)c(=O)[nH]c1=O,-3.74% (inactive)
18,C=CCOc1ccc(/C=C/C(=O)OCC(=O)NCC2CCCO2)cc1 (centres undefined),1.65% (inactive)
19,CC(C)c1ccc(-c2nn(-c3ccccc3)cc2C(=O)NCC2CCCO2)cc1 (centres undefined),0.34% (inactive)
20,O=S(=O)(c1ccc(Cl)cc1)N1CCC(n2cnc3cc(C(F)(F)F)ccc32)CC1,-5.67% (inactive)
21,O=C1NC(=Nc2ccccc2)S/C1=C\C=C\c1ccco1,-1.01% (inactive)
22,CCCC(O)(CCC)C(=O)NNc1ccc(C)cc1,0.93% (inactive)
23,CC(=O)N1C(Nc2ccc(Cl)cc2)CCN1c1ccccc1 (centres undefined),1.97% (inactive)
24,CCOc1ccc(N=CNc2ccc(OCC)cc2)cc1,4.25% (inactive)
25,Cc1ccc(C(=O)Nc2ccc3c4c(cccc24)CC3)cc1[N+](=O)[O-],-1.35% (inactive)
26,Cc1cc(NC(=O)CCN2C(=O)C3C4C=CC(C4)C3C2=O)ccc1Br (centres undefined),-2.08% (inactive)

row,SMILES,inhibition
1,CCn1c(SCC(=O)Nc2nc3ccc(C)cc3s2)nc2c(c1=O)SC(C)C2 (centres undefined),5.17% (inactive)
2,Cc1ccc(-c2ccc(=O)n(CC(=O)N3CCN(c4cc(Cl)ccc4C)CC3)n2)cc1,7.68% (inactive)
3,CCOC(=O)c1ccc(N=Cc2c(O)c3ccccc3oc2=O)cc1,0.57% (inactive)
4,O=C(CCC1CCCC1)c1c(O)c2ccccc2oc1=O,0.56% (inactive)
5,CCCCCCCCCCC[C@@H](C[C@@H]1OC(=O)[C@H]1CCCCCC)OC(=O)[C@H](CC(C)C)NC=O,-2.49% (inactive)
6,COc1cccc(/C=C/c2nc(C#N)c(NCC(C)C)o2)c1,5.57% (inactive)
7,O=C(O)Cc1c[nH]c2ccc(O)cc12,5.07% (inactive)
8,O=C1C(=O)c2ccccc2C(O)=C1C1CCC(c2ccc(Cl)cc2)CC1 (centres undefined),3.58% (inactive)
9,O=C1C(c2ccccc2)=[N+]([O-])c2ccccc21,13.8% (inactive)
10,COc1ccc(N=C/C=C2/C=C(c3ccccc3)OC(C)(C)O2)cc1,-15.1% (inactive)
11,CCCCOC(=O)c1ccc(O)cc1,2.54% (inactive)
12,CCOc1ccc(/C=C/C2=Cc3c(sc(NC(=O)CSc4n[nH]c(N)n4)c3C#N)C(C)(C)C2)cc1,4.45% (inactive)
13,Cc1ccc(C(=O)COC(=O)C2CC(=O)N(c3nc(-c4ccccc4)cs3)C2)cc1C (centres undefined),4.55% (inactive)
14,Cc1cc(C)n2[nH]c(=O)c(N=Nc3cccc(C(F)(F)F)c3)c2n1,13.8% (inactive)
15,O=c1ccn(-c2ccccc2)[nH]1,-5.26% (inactive)
16,Cc1[nH]n(-c2ccccc2)c(=S)c1C=NCCCN=Cc1c(C)[nH]n(-c2ccccc2)c1=S,-3.3% (inactive)
17,Cc1c(O)c(=O)n(-c2ccccc2)n1C,-11.3% (inactive)
18,O=C(OCC(=O)C12CC3CC(CC(C3)C1)C2)c1ccc(O)cc1O,-5.85% (inactive)
19,CC(=O)NC1C(c2nc3ccccc3s2)=C(c2ccccc2)C(=O)N1c1ccc(C)cc1 (centres undefined),-15.8% (inactive)
20,CCc1ccc(N=CC23c4ccccc4C(c4ccccc42)C2C(=O)N(c4ccc(OC)cc4)C(=O)C23)cc1 (centres undefined),-0.01% (inactive)
21,COc1ccc(NCc2n[nH]nc2-c2ccccc2)cc1Cl,-3.72% (inactive)
22,C=CCSc1n[nH]c(-c2ccc(OCCCC)cc2)n1,10.5% (inactive)
23,O=C(O)C1CC=CCC1C(=O)NNc1ccccc1 (centres undefined),-1.55% (inactive)
24,CCOP(=O)(OCC)/C(=C/N1CCCCC1)NC(=O)c1ccccc1,0.96% (inactive)
25,CCOc1cc(C(=O)OCc2ccc(C(=O)OC)o2)cc(Br)c1OC,0.05% (inactive)
26,Cc1nc2cc(C(F)(F)F)ccc2n1C1CCN(Cc2nnnn2Cc2ccc3c(c2)OCO3)CC1,1.25% (inactive)

row,SMILES,inhibition
1,Cc1ccc(NC2Sc3ccccc3NC2=O)cc1Cl (centres undefined),-0.25% (inactive)
2,Cc1nc2sccn2c1-c1nc(-c2cc3ccccc3o2)cs1,10.1% (inactive)
3,Cc1ccc(-c2nnc(NCc3nc4ccccc4[nH]3)c3ccccc23)cc1S(=O)(=O)N1CCCCC1,5.89% (inactive)
4,Cn1ccnc1C(O)c1cc(C(C)(C)C)c(O)c(C(C)(C)C)c1 (centres undefined),-3.4% (inactive)
5,COc1ccc(NC(=O)c2oc3ccc(S(=O)(=O)N4CCOCC4)cc3c2C)cc1,10% (inactive)
6,O=C(N/N=C/c1c(F)c(F)c(F)c(F)c1F)c1cccc(S(=O)(=O)N2CCOCC2)c1,-10.6% (inactive)
7,CC(C)(C)c1ccc(C2C3=C(CCCC3=O)NC3=C2C(=O)c2ccccc23)cc1 (centres undefined),8.47% (inactive)
8,CC(C(=O)NC(=O)NC1CCCCC1)N(C)CC(=O)Nc1ccc(F)c(F)c1F (centres undefined),10.7% (inactive)
9,Cc1ccccc1C(=O)Nc1ccc(-c2nc3ccc(C(=O)c4ccccc4)cc3[nH]2)cc1,-1.44% (inactive)
10,ClC1=C(Cl)C(Cl)=C(Cl)C1=C/C=C/c1ccccc1,5.26% (inactive)
11,CC(C)c1ccc2[nH]c(O)c(N=NC(=O)c3ccc(CSc4nncn4C)cc3)c2c1,-6.98% (inactive)
12,CCOc1ccc(NC(=O)CSc2cn[nH]n2)cc1,2.67% (inactive)
13,COC(=O)c1ccc(CSc2nc3cc(Cl)ccc3o2)cc1,-0.73% (inactive)
14,CCOC(=O)c1ccc(N=C2SC(C(=O)Nc3ccc(C(=O)O)cc3)CC(=O)N2Cc2cccs2)cc1 (centres undefined),5.41% (inactive)
15,CCC(C)Nc1nc2c(C)cccn2c(=O)c1C=Nc1ccc(OC)cc1 (centres undefined),-9.31% (inactive)
16,COc1ccc(NC2(c3ccc(Cl)cc3)C(=O)c3ccccc3C2=O)cc1,-3.05% (inactive)
17,COc1ccc(C(=O)NNc2ccccc2)cc1OC,5.15% (inactive)
18,CC(C)C(=O)Nc1cccc(-c2nc3ccccc3c(=O)o2)c1,15.6% (inactive)
19,Cn1c(=O)c2cc(NCc3ccccc3)nnc2n(C)c1=O,-9.62% (inactive)
20,Cc1ccc(C(=O)N2N=C(CC(C)C)CC2(O)C(F)(F)F)o1 (centres undefined),-6.72% (inactive)
21,CCOc1ccc(C2=Nc3ccc(Br)cc3C(c3ccc(N4CCOCC4)cc3)=NN2)cc1,7.94% (inactive)
22,CCOc1ccc(N2CCc3c(C)nc(SC)nc32)cc1,11.8% (inactive)
23,Cc1nc(Nc2ccc(Cl)c(Cl)c2)sc1C(=O)Nc1ccccc1,19.2% (inactive)
24,Cc1ccc(NC(=O)c2ccc(CSc3nnc(C)s3)cc2)c(C)c1,-1.32% (inactive)
25,CCCCN(CC)c1nc(N)c2c(N)nc(OCC)cc2c1C#N,0.66% (inactive)
26,CC(C)C[C@H]1C(=O)N2CCC[C@H]2[C@]2(O)O[C@](NC(=O)C3C=C4c5cccc6[nH]c(Br)c(c56)C[C@H]4N(C)C3)(C(C)C)C(=O)N12 (some centres undefined),15% (inactive)
